This is an account of results in PubChem BioAssay AID1780 (National Center for Advancing Translational Sciences (NCATS), 2009).

Active and inactive are the calls of the source. Calls follow the shape of the dose curve; as a rule, active = well fitted curve in the direction sought with a large enough effect; inactive = no such curve, though single readings can be large or run the other way.

Chain of Pyruvate kinase PKM (Homo sapiens) (P14618 whole entry, looked up, canonical isoform): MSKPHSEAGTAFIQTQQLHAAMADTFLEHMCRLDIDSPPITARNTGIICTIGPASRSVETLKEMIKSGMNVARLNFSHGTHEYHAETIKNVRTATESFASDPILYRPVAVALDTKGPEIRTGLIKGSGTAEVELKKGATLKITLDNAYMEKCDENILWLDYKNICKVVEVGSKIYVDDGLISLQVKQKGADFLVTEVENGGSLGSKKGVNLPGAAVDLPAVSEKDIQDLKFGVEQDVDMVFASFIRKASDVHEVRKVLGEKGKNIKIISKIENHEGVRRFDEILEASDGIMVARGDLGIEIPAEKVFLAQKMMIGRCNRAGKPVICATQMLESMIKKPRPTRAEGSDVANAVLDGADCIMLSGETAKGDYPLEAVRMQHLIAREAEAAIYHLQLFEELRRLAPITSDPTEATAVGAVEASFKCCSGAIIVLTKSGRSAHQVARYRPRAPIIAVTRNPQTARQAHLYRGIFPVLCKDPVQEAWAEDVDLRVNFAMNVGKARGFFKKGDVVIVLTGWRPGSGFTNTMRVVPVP

The target of the assay is Pyruvate kinase PKM (Homo sapiens) (UniProt P14618). The assay is described as follows: Confirmation Concentration-Response Assay for Activators of Human Muscle isoform 1 Pyruvate Kinase. As to conditions: purified hPK-M1, Kinase-Glo ATP luminescence, 1 h; series mostly up to 57.5 µM. The text has this:
Confirmatory assay NIH Chemical Genomics Center [NCGC] Matthew G. Vander Heiden, M.D., Ph.D. [Harvard Medical School, 77 Avenue Louis Pasteur, Boston, MA 02115] NCGC Assay Overview: Human pyruvate kinase […] (hPK-M1) enzyme was supplied as a highly purified (>95% pure) preparation from Harvard Medical School and assayed for its ability to generate ATP from ADP using phosphoenolpyruvate (PEP) as a substrate. ATP generation was detected in a coupled reaction by luciferase-mediated luminescence, an ATP-dependent process. Pyruvate kinase substrates, PEP and ADP, were present in the assay at Km and approximately 10-fold below Km respectively. The enzyme was assayed at an intermediate level of activity to screen for both inhibitors and activators.
NCGC Assay Protocol Summary for M1-isoform: Three uL of substrate mix (at r.t.) in assay buffer (50 mM Imidazole pH7.2, 50 mM KCl, 7 mM MgCl2, 0.01% Tween 20, 0.05% BSA) was dispensed into white solid bottom 1,536 well microtiter plates so that the final concentrations of substrates in the assay were 0.1 mM ADP and 0.5 mM PEP. 23 nL of compound were delivered by a pin tool and 1 uL of enzyme mix (final concentration of 1 nM) in assay buffer (4 degree Celsius) was added. Plates were incubated at room temperature for 1 hour. Two uL of detection mix (Kinase-Glo, Promega; at 4 degree Celsius protected from light) was added and luminescence read by a ViewLux (Perkin Elmer) at 1 second exposure/plate. Data were normalized to the uninhibited (row 31). Additionally, a no enzyme and 5-fold enzyme control was dispensed in row 32, split equally between the two conditions.
With `COc1ccc(S(=O)(=O)N2CCN(S(=O)(=O)c3ccc4c(c3)OCCO4)CC2)cc1`, the compound was called inactive.
With `O=S(=O)(c1ccc2c(c1)OCCO2)N1CCN(S(=O)(=O)c2cc(F)c(F)cc2F)CC1`, the compound was called inactive.
In the case of `O=S(=O)(c1cccc(F)c1)N1CCN(S(=O)(=O)c2ccc3c(c2)OCCO3)CC1` it was “inactive”.
In the case of `Cc1cc2c(s1)c1cnn(Cc3cccc(F)c3F)c(=O)c1n2C` it was “inactive”; in that of `Cc1cc2c(s1)c1cnn(Cc3ccc(C(F)(F)F)cc3)c(=O)c1n2C`, “inactive”; in that of `CC(=O)c1cc2c(s1)c1cnn(Cc3ccccc3F)c(=O)c1n2C`, “inactive”.
Next, `Cc1ccc(Cn2ncc3c4sc(C)cc4n(C)c3c2=O)cc1`: “inactive”; `Cc1cc2c(s1)c1cnn(Cc3ccc(F)cc3F)c(=O)c1n2C`: “inactive”; `Cn1c2cc(S(C)=O)sc2c2cnn(Cc3ccccc3F)c(=O)c21` (centres undefined): “inactive”.
As for `Cc1cc2c(s1)c1cnn(Cc3c(F)cccc3Cl)c(=O)c1n2C`, the compound was called inactive.
In the case of `Cc1cc2c(s1)c1cnn(Cc3ccc(C(C)C)cc3)c(=O)c1n2C` it was “inactive”; in that of `COc1cc(F)c(S(=O)(=O)N2CCN(S(=O)(=O)c3ccc4c(c3)OCCO4)CC2)c(F)c1`, “inactive”; in that of `N#Cc1ccc(S(=O)(=O)N2CCN(S(=O)(=O)c3ccc4c(c3)OCCO4)CC2)cc1`, “inactive”.
In the case of `O=S(=O)(NCCCNS(=O)(=O)c1c(F)cccc1F)c1ccc2c(c1)OCCO2` it was “inactive”; in that of `Cc1cc2c(s1)c1cnn(Cc3ccc(F)c(F)c3F)c(=O)c1n2C`, “inactive”.
On to `O=S(=O)(c1ccc2c(c1)OCCO2)N1CCN(S(=O)(=O)c2cccc[n+]2[O-])CC1`, for which the compound was classed as inactive.
In the case of `O=S(=O)(NCC1CN(S(=O)(=O)c2ccc3c(c2)OCCO3)C1)c1c(F)cccc1F` it was “inactive”; in that of `Cc1cc2c(s1)c1cnn(Cc3ccccc3F)c(=O)c1n2C(C)C`, “inactive”; in that of `Cn1ccc2cc(S(=O)(=O)N3CCN(S(=O)(=O)c4c(F)cccc4F)CC3)ccc21`, “inactive”.
